For experiment [1], the target named is Retinoic acid receptor RXR-alpha (Homo sapiens) (UniProt P19793). Description: ATG_RXRa_TRANS: Attagene TRANS-FACTORIAL HepG2 Assay for human Retinoid X Receptor alpha (RXRa) (AID 2283012; active = hit-call score of the fitted dose curve at least 0.9, where 1 is the maximum). In a few lines: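 Cells (HepG2) carried transiently transfected GAL4-responsive reporter units. Following a 24 h chemical incubation, reporter mRNA induction was read via RT-PCR fragment analysis; DMSO served as negative control and baseline.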

Read-out in experiment [2]: E-selectin (Homo sapiens) (UniProt P16581)
Nature of the experiment: BSK_3C_Eselectin: BioMAP Diversity Plus: 3C Assay for Eselectin Biomarker Activity (AID 2283015).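 As to outcome: cell surface E-selectin protein quantified by ELISA 24 h after dosing.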 As to conditions: primary human endothelial cells (HUVEC); actives raise or lower the signal. Put shortly: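 Human vascular endothelium from umbilical vein is exposed to test chemicals for 24 h. E-selectin levels are read by ELISA and compared with DMSO controls.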

Read-out in experiment [3]: Interleukin-1 alpha (IL1a), IL1A (gene 3552)
Nature of the experiment: BSK_BE3C_IL1a: BioMAP Diversity Plus: BE3C Assay for Interleukin-1 alpha (IL1a) Biomarker Activity (AID 2283016). To be noted: primary human bronchial epithelial cells; actives raise or lower the signal. Put shortly:
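Cultures of primary human bronchial epithelial cells receive test chemical. After 24 h, IL-1a is quantified by ELISA, while parallel wells are fixed in TCA and SRB-stained for total protein. Changes in either direction are fitted relative to DMSO.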

Read-out in experiment [4]: Monocyte Chemoattractant Protein-1 (MCP1), CCL2 (gene 6347)
Description: BSK_3C_MCP1: BioMAP Diversity Plus: 3C Assay for Monocyte Chemoattractant Protein-1 (MCP1) Biomarker Activity (AID 2283017). To be noted: primary human endothelial cells (HUVEC); actives raise or lower the signal. In a few lines: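 Endothelial cells from human umbilical vein are dosed with chemical, cultured 24 h, then assayed for MCP-1 by ELISA; both increases and decreases are modelled against DMSO controls.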

Read-out in experiment [5]: Monocyte Chemoattractant Protein-1 (MCP1), CCL2 (gene 6347)
Description: BSK_4H_MCP1: BioMAP Diversity Plus: 4H Assay for Monocyte Chemoattractant Protein-1 (MCP1) Biomarker Activity (AID 2283018). As to conditions: primary human endothelial cells (HUVEC); actives raise or lower the signal. Put shortly: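 Readout: MCP-1 ELISA on compound-treated HUVEC, sampled 24 h post-dosing. Baseline and negative control DMSO; bidirectional fit. Overt toxicity checked alongside by sulforhodamine B protein staining at time of biomarker measurement.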

Read-out in experiment [6]: Human Leukocyte Antigen - DR isotype (HLADR), HLA-DRA (gene 3122)
Nature of the experiment: BSK_3C_HLADR: BioMAP Diversity Plus: 3C Assay for Human Leukocyte Antigen - DR isotype (HLADR) Biomarker Activity (AID 2283019).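 As to outcome: ELISA of cell-surface HLA-DR on HUVEC 24 h after dosing.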 As to conditions: primary human endothelial cells (HUVEC); actives raise or lower the signal. In a few lines:
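Endothelial cells from human umbilical vein are treated with test chemical; after 24 h, HLA-DR levels are measured by ELISA. Data are fitted in both directions using DMSO as the baseline.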

Read-out in experiment [7]: Interleukin-8 (IL8), CXCL8 (gene 3576)
Nature of the experiment: BSK_3C_IL8: BioMAP Diversity Plus: 3C Assay for Interleukin-8 (IL8) Biomarker Activity (AID 2283020). As to conditions: primary human endothelial cells (HUVEC); actives raise or lower the signal. Put shortly: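 Human vascular endothelial cells (umbilical vein) in the 3C system; IL-8 level detected by ELISA at 24 h post-dose, with DMSO as baseline.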

Read-out in experiment [8]: Monokine induced gamma interferon (MIG), CXCL9 (gene 4283)
Nature of the experiment: BSK_3C_MIG: BioMAP Diversity Plus: 3C Assay for Monokine induced gamma interferon (MIG) Biomarker Activity (AID 2283021).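 As to AC50: MIG protein level measured by immunoassay in the treated endothelial cultures.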 To be noted: primary human endothelial cells (HUVEC); actives raise or lower the signal. In a few lines: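 After 24 h of treatment, human umbilical vein endothelial cultures (3C system) had their MIG biomarker level determined by ELISA, with DMSO serving as negative control.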

The target of experiment [9] is human Vitamin D Receptor (VDR), VDR (gene 7421) (UniProt P11473). Nature of the experiment: ATG_VDR_TRANS: Attagene TRANS-FACTORIAL HepG2 Assay for human Vitamin D Receptor (VDR) (AID 2283022; active = hit-call score of the fitted dose curve at least 0.9, where 1 is the maximum). Put shortly:
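Fluorescence of labelled reporter cDNA fragments, resolved by capillary electrophoresis, gives mRNA induction after 24 h treatment of HepG2 cells carrying transfected Gal4-fusion reporter units. Activity is fitted in the positive direction with DMSO as baseline.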

A short description of experiment [10]: BSK_3C_SRB: Viability Assessment in the BioMAP Diversity Plus: 3C Assay (AID 2283023).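 Also: fitted both ways against DMSO so a hit may be signal rise or drop.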 To be noted: primary human endothelial cells (HUVEC). Put shortly: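 Cells were dosed with chemical, cultured 24 h, fixed with 10% TCA, stained with 0.1% SRB and read at 560 nm. Human umbilical vein endothelium was used; DMSO served as negative control and baseline.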
Read-out in experiment [11]: Matrix Metallopeptidase 1 (MMP1), MMP1 (gene 4312)
Nature of the experiment: BSK_BE3C_MMP1: BioMAP Diversity Plus: BE3C Assay for Matrix Metallopeptidase 1 (MMP1) Biomarker Activity (AID 2283024). To be noted: primary human bronchial epithelial cells; actives raise or lower the signal. Put shortly: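 Dose cells, wait 24 h, run MMP1 ELISA; cells are human bronchial epithelial primaries. Both increases and decreases relative to DMSO counted.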

A short description of experiment [12]: BSK_3C_Vis: BioMAP Diversity Plus: 3C Assay for Morphology Visualization (AID 2283025).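 Also: fitted both ways so gain or loss versus DMSO counts.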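 As to AC50: light microscopy image of cell morphology used as background control.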 To be noted: primary human endothelial cells (HUVEC). In a few lines:
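Endothelial cells from human umbilical vein were treated with test chemicals for 24 h and inspected by light microscopy for changes in cell conformation.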

Read-out in experiment [13]: Pselectin, SELP (gene 6403)
Description: BSK_4H_Pselectin: BioMAP Diversity Plus: 4H Assay for Pselectin Biomarker Activity (AID 2283026). As to conditions: primary human endothelial cells (HUVEC); actives raise or lower the signal. Put shortly: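 Human vascular endothelium from umbilical vein; P-selectin measured by ELISA at 24 h post-dose, with cytotoxicity checked by sulforhodamine B total-protein staining in parallel cultures (0.1% SRB after 10% TCA fixation, read at 560 nm).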

Experiment [14] in a line: BSK_4H_SRB: Viability Assessment in the BioMAP Diversity Plus: 4H Assay (AID 2283027).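 Also: cells exposed to compound for 24 h before staining.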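 As to AC50: curves fitted both ways versus DMSO so AC50 may be loss or gain.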 To be noted: primary human endothelial cells (HUVEC). Put shortly:
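Absorbance at 560 nm of SRB-stained total protein served as the viability read-out in confluent primary human umbilical vein endothelium 24 h after chemical treatment. Curves were fitted bidirectionally against DMSO as negative control.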

The nature of experiment [15]: BSK_BE3C_SRB: Viability Assessment in the BioMAP Diversity Plus: BE3C Assay (AID 2283028).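 As to AC50: fitted both ways so AC50 may mark signal gain or loss versus DMSO.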 To be noted: primary human bronchial epithelial cells. Put shortly: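 Overt cytotoxicity was assessed as total protein in confluent human primary bronchial epithelial cultures 24 h after chemical addition, using 0.1% sulforhodamine B staining read at 560 nm.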
Read-out in experiment [16]: Thrombomodulin, THBD (gene 7056)
Nature of the experiment: BSK_3C_Thrombomodulin: BioMAP Diversity Plus: 3C Assay for Thrombomodulin Biomarker Activity (AID 2283029). To be noted: primary human endothelial cells (HUVEC); actives raise or lower the signal. In a few lines: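 Thrombomodulin ELISA, human primary HUVEC, 24 h post-dose; data fitted in both directions relative to DMSO.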

Read-out in experiment [17]: Urokinase-type plasminogen activator receptor (uPAR), PLAUR (gene 5329)
Description: BSK_4H_uPAR: BioMAP Diversity Plus: 4H Assay for Urokinase-type plasminogen activator receptor (uPAR) Biomarker Activity (AID 2283030). To be noted: primary human endothelial cells (HUVEC); actives raise or lower the signal. In a few lines:
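Chemicals are dosed onto human vascular endothelial primary cells (umbilical vein). After 24 h, uPAR is read by ELISA. Gain or loss of signal is fitted relative to DMSO.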

Read-out in experiment [18]: Vascular endothelial growth factor receptor 2 (Homo sapiens) (UniProt P35968)
Description: BSK_4H_VEGFRII: BioMAP Diversity Plus: 4H Assay for Vascular endothelial growth factor receptor 2 (VEGFR2) Biomarker Activity (AID 2283031).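 As to AC50: cell-surface VEGFR2 protein level quantified by ELISA.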 As to conditions: primary human endothelial cells (HUVEC); actives raise or lower the signal. In a few lines:
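VEGFRII levels on human vascular endothelial primary cells were determined by ELISA at 24 hours post-dosing, with gain- or loss-of-signal fitted against DMSO controls.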

Experiment [19] concerns the target human Retinoid X Receptor beta (RXRb), RXRB (gene 6257) (UniProt P28702). Nature of the experiment: ATG_RXRb_TRANS: Attagene TRANS-FACTORIAL HepG2 Assay for human Retinoid X Receptor beta (RXRb) (AID 2283013; active = hit-call score of the fitted dose curve at least 0.9, where 1 is the maximum). Put shortly: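 Multiplexed TRANS reporter assay in HepG2; 24 h dosing; reporter mRNA by RT-PCR/CE fluorescence; gain-of-signal relative to DMSO.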
For experiment [20], the target named is human Thyroid Receptor alpha (THRa1), THRA (gene 7067) (UniProt P10827). Description: ATG_THRa1_TRANS: Attagene TRANS-FACTORIAL HepG2 Assay for human Thyroid Receptor alpha (THRa1) (AID 2283014; active = hit-call score of the fitted dose curve at least 0.9, where 1 is the maximum). In a few lines: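 First, HepG2 cells receive multiple GAL4-UAS reporter units and the chimeric receptor. They are then dosed for 24 h, after which RNA is reverse-transcribed, amplified, labelled, HpaI-cut and sized by capillary electrophoresis; gain relative to DMSO is scored.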

Inconclusive results are not listed. Calls of active or inactive are those of the source. The calls were made as follows, unless noted: active = hit-call score of the fitted dose curve at least 0.9, where 1 is the maximum; inactive = score below 0.9.

As usually defined, the AC50 is the concentration at which the activity in the assay is half-maximal.

Chain of human Vitamin D Receptor (VDR), VDR (gene 7421) (P11473 whole entry, looked up, the tested form may be a part): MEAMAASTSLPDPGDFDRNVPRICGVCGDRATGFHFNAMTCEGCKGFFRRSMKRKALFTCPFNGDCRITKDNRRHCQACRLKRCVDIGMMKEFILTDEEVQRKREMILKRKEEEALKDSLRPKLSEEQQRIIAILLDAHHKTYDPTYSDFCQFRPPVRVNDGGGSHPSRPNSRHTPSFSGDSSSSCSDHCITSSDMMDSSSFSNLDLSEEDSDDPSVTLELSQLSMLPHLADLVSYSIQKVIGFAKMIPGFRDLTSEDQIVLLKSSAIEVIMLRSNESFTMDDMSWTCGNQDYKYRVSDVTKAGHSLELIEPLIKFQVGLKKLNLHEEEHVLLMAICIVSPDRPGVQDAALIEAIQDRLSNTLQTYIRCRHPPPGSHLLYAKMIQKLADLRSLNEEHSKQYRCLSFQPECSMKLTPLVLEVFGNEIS
Chain of human Retinoid X Receptor beta (RXRb), RXRB (gene 6257) (P28702 whole entry, looked up, the tested form may be a part): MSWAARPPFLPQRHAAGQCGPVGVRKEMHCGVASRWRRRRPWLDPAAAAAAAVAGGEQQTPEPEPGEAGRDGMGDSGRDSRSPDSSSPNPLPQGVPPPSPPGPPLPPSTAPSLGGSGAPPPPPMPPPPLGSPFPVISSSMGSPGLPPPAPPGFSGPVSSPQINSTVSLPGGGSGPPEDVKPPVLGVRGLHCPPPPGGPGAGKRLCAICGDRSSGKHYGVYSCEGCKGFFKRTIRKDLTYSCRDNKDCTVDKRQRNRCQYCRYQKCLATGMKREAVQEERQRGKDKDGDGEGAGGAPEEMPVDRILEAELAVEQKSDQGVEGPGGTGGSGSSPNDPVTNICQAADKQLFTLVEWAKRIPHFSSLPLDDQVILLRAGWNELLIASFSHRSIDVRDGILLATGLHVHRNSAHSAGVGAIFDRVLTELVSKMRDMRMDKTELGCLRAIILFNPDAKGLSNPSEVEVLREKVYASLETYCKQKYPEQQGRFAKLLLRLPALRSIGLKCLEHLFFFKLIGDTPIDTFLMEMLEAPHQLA
Chain of human Thyroid Receptor alpha (THRa1), THRA (gene 7067) (P10827 whole entry, looked up, the tested form may be a part): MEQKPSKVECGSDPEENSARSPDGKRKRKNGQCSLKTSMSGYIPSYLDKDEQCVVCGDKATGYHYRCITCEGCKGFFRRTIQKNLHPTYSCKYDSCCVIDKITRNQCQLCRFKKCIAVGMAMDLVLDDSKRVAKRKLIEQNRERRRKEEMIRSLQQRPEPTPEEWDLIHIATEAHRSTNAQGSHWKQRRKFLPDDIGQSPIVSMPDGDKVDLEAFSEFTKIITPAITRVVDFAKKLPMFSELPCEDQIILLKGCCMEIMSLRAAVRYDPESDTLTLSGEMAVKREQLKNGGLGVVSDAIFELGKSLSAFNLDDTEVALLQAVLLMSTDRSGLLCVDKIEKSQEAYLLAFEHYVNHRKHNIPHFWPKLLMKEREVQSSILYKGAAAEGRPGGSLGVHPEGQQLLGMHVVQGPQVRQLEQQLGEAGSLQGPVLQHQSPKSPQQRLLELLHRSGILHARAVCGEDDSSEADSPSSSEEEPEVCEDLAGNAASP
Chain of E-selectin (Homo sapiens) (P16581 whole entry, looked up): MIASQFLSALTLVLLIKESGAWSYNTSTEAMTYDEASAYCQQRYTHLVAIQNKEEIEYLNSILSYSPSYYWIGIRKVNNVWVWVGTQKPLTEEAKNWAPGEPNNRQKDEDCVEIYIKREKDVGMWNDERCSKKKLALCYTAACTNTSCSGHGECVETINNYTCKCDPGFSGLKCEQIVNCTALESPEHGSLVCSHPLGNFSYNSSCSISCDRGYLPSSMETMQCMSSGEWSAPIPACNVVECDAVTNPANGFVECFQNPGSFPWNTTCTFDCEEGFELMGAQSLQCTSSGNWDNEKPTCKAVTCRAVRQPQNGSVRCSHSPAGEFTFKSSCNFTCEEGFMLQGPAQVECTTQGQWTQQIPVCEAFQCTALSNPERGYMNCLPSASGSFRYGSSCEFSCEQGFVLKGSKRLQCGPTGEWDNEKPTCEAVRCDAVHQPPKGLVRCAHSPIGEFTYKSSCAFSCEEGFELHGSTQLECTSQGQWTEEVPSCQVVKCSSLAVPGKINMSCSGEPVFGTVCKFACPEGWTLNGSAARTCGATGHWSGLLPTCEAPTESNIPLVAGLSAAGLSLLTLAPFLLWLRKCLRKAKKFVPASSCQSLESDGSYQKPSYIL
Chain of Retinoic acid receptor RXR-alpha (Homo sapiens) (P19793 whole entry, looked up, the tested form may be a part): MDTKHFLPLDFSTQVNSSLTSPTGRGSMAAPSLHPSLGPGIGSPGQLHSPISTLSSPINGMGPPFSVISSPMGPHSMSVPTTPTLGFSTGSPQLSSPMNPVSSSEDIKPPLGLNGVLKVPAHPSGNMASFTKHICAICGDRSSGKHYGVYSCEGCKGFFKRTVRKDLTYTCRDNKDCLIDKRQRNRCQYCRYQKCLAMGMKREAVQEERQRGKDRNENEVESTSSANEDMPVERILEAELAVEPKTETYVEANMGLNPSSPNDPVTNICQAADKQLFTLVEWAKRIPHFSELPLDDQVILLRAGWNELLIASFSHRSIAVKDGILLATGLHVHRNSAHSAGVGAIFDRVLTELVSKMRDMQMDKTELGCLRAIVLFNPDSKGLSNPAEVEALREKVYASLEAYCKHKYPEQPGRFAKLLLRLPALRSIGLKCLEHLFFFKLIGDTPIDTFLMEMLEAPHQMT

Regarding `CC(C)(C)OOC(=O)c1ccccc1`, the compound was called inactive in experiment [1], in [2], in experiment [3], in [4], in [5] and in experiment [6]. In addition, the outcome in [7], in [8], in [9], in [10], in experiment [11] and in [12] was inactive. The result in experiment [13], in [14], in experiment [15], in [16], in experiment [17] and in experiment [18] was inactive.

With `OCCCl`, the result in [19], in experiment [20], in experiment [2], in experiment [3], in experiment [4] and in experiment [5] was inactive. Also, the result in experiment [6], in experiment [7], in experiment [8], in experiment [9], in experiment [10] and in experiment [11] was inactive. The outcome in experiment [12], in experiment [14], in [15], in [16], in experiment [17] and in [18] was inactive.

Take `CCCSC(=O)N(CCC)CCC`: the AC50 in experiment [19] was 34.1 µM (active). The outcome in experiment [20], in experiment [2], in experiment [3], in experiment [4], in experiment [5] and in experiment [6] was inactive. Besides, the result in [7], in experiment [8], in experiment [9], in experiment [10], in [11] and in [12] was inactive. The outcome in experiment [14], in experiment [15], in [16], in [17] and in [18] was inactive.

Consider `Cn1cc(-c2ccccc2)c(=O)c(-c2cccc(C(F)(F)F)c2)c1`, for which the outcome in experiment [2], in experiment [3], in experiment [4], in [5], in [6] and in experiment [7] was inactive. For the same compound, the result in experiment [8], in experiment [10], in experiment [11], in experiment [12], in [13] and in experiment [14] was inactive. Also, the result in experiment [15], in experiment [16], in [17] and in experiment [18] was inactive.

In the case of `COc1cc(C=O)cc2c1[C@H](COC(N)=O)[C@]1(OC(C)=O)ON2C[C@H]2[C@@H]1N2C(C)=O`, the AC50 in experiment [2] was 10.8 µM (active); in experiment [3], 2.63 µM (active); in experiment [4], 6.85 µM (active); in experiment [5] it was 3.22 µM (active); in experiment [6], 15.9 µM (active); in experiment [7] it was 11.9 µM (active). Moreover, the concentration at half-maximal activity (AC50) in experiment [8] was 29.2 µM (active); in experiment [10] it was 6.86 µM (active); in experiment [11] it was 3.3 µM (active); in [12] it was 10.3 µM (active); in experiment [13], 3.37 µM (active); in experiment [14] it was 3.17 µM (active). Further, the AC50 in experiment [15] was 6.31 µM (active); in experiment [17], 1.14 µM (active); in [18] it was 4.42 µM (active). For the same compound, the outcome in experiment [16] was inactive.

With `c1ccc2c(c1)oc1ccccc12`, the result in experiment [20], in experiment [2], in experiment [3], in [4], in experiment [5] and in experiment [6] was inactive. The result in experiment [7], in experiment [8], in experiment [10], in experiment [11], in [12] and in experiment [14] was inactive. The outcome in experiment [15], in experiment [16], in experiment [17] and in [18] was inactive.

Take `CN(C)c1ccc(C(=O)c2ccc(N(C)C)cc2)cc1`: the result in [19], in [2], in [3], in experiment [5], in experiment [8] and in experiment [9] was inactive. The outcome in experiment [11], in [13], in [15], in [16], in [17] and in experiment [18] was inactive. Further, the AC50 in [4] is 2.3 µM (active); in experiment [6] it was 20 µM (active); in experiment [7] it was 2.55 µM (active); in experiment [10], 3.55 µM (active); in [12], 5.81 µM (active); in experiment [14] it was 1.56 µM (active).
